Measured values: PubChem BioAssay (NCATS)
Inconclusive results are not listed. A call without a number means that no potency is given here. Activity calls are given as the source filed them. Calls follow the shape of the dose curve; as a rule, active = well fitted inhibition curve with a large enough effect; inconclusive = small, poorly fitted or top-dose-only effect; inactive = no such curve, though single readings can be large or run the other way. Non-standard residues stand in square brackets, D forms with d. Residues, ends and D or L forms follow the SMILES beside them. *: point of attachment. Sta = CC(C)C[C@H](N)[C@@H](O)CC(=O)O; Isovaleryl = CC(C)CC(=O)*

experiment: qHTS Screen of the MIPE 4.0 Collection Against Ewings Sarcoma (RDES) (AID 1259252); conditions: RD-ES Ewing sarcoma viability, CellTiter-Glo, 48 h; series mostly up to 45.8 µM; also: nearly all actives have a fitted effect of over 35% in size
Excerpt: There is a large unmet medical need for treatments for Ewing sarcoma, a pediatric sarcoma. We sought to identify compounds that inhibited Ewing sarcoma cells in vitro with the goal to then test promising drugs in two drug combinations in vitro to look for synergistic drug combinations. Promising combinations would then proceed to additional validation, including in vivo testing.
Using the NCATS developed oncology compound library called the Mechanism of Interrogation Plate (MIPE), four Ewing sarcoma cell lines were evaluated (TC32, TC71, RDES, EW8). Compounds, in a 12-point titration series, were incubated with cells for 48 hours and the read out was cell viability (CellTiter-Glo from Promega). These initial experiments were used to select appropriate concentrations of each single agent for subsequent two-drug matrix combinations such that the concentrations in the matrices would span both activity and non-activity.
Cells, in the log phase of growth, were seeded in 5 uL of RPMI plus 5% FBS, […] L-glutamine, 100 U/ml penicillin and 100 ug/ml streptomycin into 1536-well solid-bottom white tissue culture treated Greiner Bio One Plates (789173-F) using a MultiDrop Combi (Thermofisher Scientific) dispenser and a small sterile cassette. One column was media alone to be used as a :"no cells" control. The plates were then covered with sterilized stainless steel gasketed lids from Kalypsys. After allowing cells to attach for 4 hours, 23 nL of test compound or control (negative control DMSO and positive control 9.2 uM Bortezomib-final) were added from a 1536-well polypropylene compound source plate to each well using a 1536 head pin tool from Kalypsys. Cells were then incubated for 48 hours at 37C, 95% relative humidity and 5% CO2. After 48 hours, plates were removed from the incubator and 3 uL of CellTiter-Glo (Promega) was added using an Aurora Flying Reagent Dispenser Bioraptor. Plates were incubated at room temperature for 10 minutes prior to reading the luminescence on the Viewlux (PerkinElmer). The relative luciferase units are used to calculate the percent activity using the activity of DMSO in the cells and no cells columns for normalization of no inhibition and full inhibition respectively.
Potency is read from the fitted curve at half-maximal effect.

Row | SMILES | Potency
1 | Cc1nc(-c2ccc(OCC(C)C)c(C#N)c2)sc1C(=O)O | inactive
2 | CC(C)CC(=O)N[C@H](C(=O)N[C@H](C(=O)N[C@@H](CC(C)C)[C@@H](O)CC(=O)N[C@@H](C)C(=O)N[C@@H](CC(C)C)[C@@H](O)CC(=O)O)C(C)C)C(C)C (Isovaleryl-VV[Sta]A[Sta]-OH) | inactive
3 | CCCCCCCCCCCCCCCCCCCCCCO | inactive
4 | CN(C)c1ccc2nc3ccc(=[N+](C)C)cc-3sc2c1 | 2.35 µM (active)
5 | Oc1ccc(OCc2ccccc2)cc1 | 2.35 µM (active)
6 | COc1c(O)cc2c(c1O)[C@@H]1O[C@H](CO)[C@@H](O)[C@H](O)[C@H]1OC2=O | inactive
7 | O=C(O)c1cccnc1Nc1cccc(C(F)(F)F)c1 | inactive
8 | CC1(C)NC(=O)N(c2ccc([N+](=O)[O-])c(C(F)(F)F)c2)C1=O | inactive
9 | COc1cc2nc(N3CCN(C(=O)C4CCCO4)CC3)nc(N)c2cc1OC (stereo not given) | inactive
10 | COc1ccc(C2(C#N)CCC(C(=O)O)CC2)cc1OC1CCCC1 (stereo not given) | inactive
11 | O=c1oc2cc(O)ccc2s1 | 16.6 µM (active)
12 | Cn1c(NCCN(CCO)CCCc2ccc([N+](=O)[O-])cc2)cc(=O)n(C)c1=O | 20.9 µM (active)
13 | CNC[C@@H](O)[C@@H](O)[C@H](O)[C@H](O)CO | inactive
14 | CC(C)(S)[C@@H](N)C(=O)O | inactive
15 | O=c1c(O)c(-c2cc(O)c(O)c(O)c2)oc2cc(O)cc(O)c12 | 16.6 µM (active)
16 | COc1cc(Nc2c(C#N)cnc3cc(OCCCN4CCN(C)CC4)c(OC)cc23)c(Cl)cc1Cl | 3.32 µM (active)
17 | COc1cc2c(N3CCN(C(=O)Nc4ccc(OC(C)C)cc4)CC3)ncnc2cc1OCCCN1CCCCC1 | 26.4 µM (active)
18 | O=P(O)(O)C(O)(Cn1ccnc1)P(=O)(O)O | inactive
19 | Nc1cccc2c1CN(C1CCC(=O)NC1=O)C2=O (stereo not given) | inactive
20 | COC(=O)C1=C(C)NC(C)=C(C(=O)OC(C)C)C1c1cccc2nonc12 (stereo not given) | 23.5 µM (active)

Row | SMILES | Potency
21 | COCCCOc1ccnc(CS(=O)c2nc3ccccc3[nH]2)c1C (stereo not given) | inactive
22 | CC(=O)N1CCN(c2ccc(OC[C@H]3CO[C@](Cn4ccnc4)(c4ccc(Cl)cc4Cl)O3)cc2)CC1 | 16.6 µM (active)
23 | OC(CN1CCN(c2cccc(Cl)c2)CC1)C(c1ccccc1)c1ccccc1 (stereo not given) | inactive
24 | CC(C)[N+]1(C)[C@@H]2CC[C@H]1CC(OC(=O)C(CO)c1ccccc1)C2 (stereo not given in full) | inactive
25 | COc1ccc2cc([C@H](C)C(=O)O)ccc2c1 | inactive
26 | C[C@@H](N)C1CCC(C(=O)Nc2ccncc2)CC1 (stereo not given in full) | 18.7 µM (active)
27 | Nc1ccc(S(N)(=O)=O)cc1 | inactive
28 | CCCCC(CC)COC(=O)C(C#N)=C(c1ccccc1)c1ccccc1 (stereo not given) | inactive
29 | N[C@@H](Cc1cc(I)c(Oc2cc(I)c(O)c(I)c2)c(I)c1)C(=O)O | inactive
30 | NCCCCNCCCN | inactive
31 | O=c1cc(N2CCOCC2)oc2c(-c3ccccc3)cccc12 | 13.2 µM (active)
32 | CCCCCCCCOc1ccccc1C(=O)Nc1ccc(C(=O)OCC[N+](C)(CC)CC)cc1 | inactive
33 | CCC(C)(Oc1ccc(C2(c3ccc(OC(C)(CC)C(=O)O)cc3)CCCCC2)cc1)C(=O)O (stereo not given) | inactive
34 | C[Se]CCC(N)C(=O)O (stereo not given) | inactive
35 | Cc1ccc(S(=O)(=O)NC(=O)NN2CC3CCCC3C2)cc1 (stereo not given) | 18.7 µM (active)
36 | CN(C)C(=O)[C@H](O)[C@H](Cc1ccccc1)NC(=O)c1cc2cc(Cl)ccc2[nH]1 | 18.7 µM (active)
37 | CCCS(=O)c1ccc2nc(NC(=O)OC)[nH]c2c1 (stereo not given) | 20.9 µM (active)
38 | CCN(CC)C(=S)SSC(=S)N(CC)CC | 0.118 µM (active)
39 | O=C(c1ccccc1)c1ccc2n1CCC2C(=O)O (stereo not given) | 3.32 µM (active)
40 | C[C@]12CCC(=O)C=C1CC[C@@H]1[C@H]2[C@@H](O)C[C@@]2(C)[C@H]1CC[C@]2(O)C(=O)CO | 20.9 µM (active)
